Several values for one entry are separate records, joined by “and”; a condition that tells them apart may be missing. Equal values may be shown once. Screen size: about 54,000 compounds; about 120 (0.22%) were called active. Entries that show only a call come without a potency. About 8% were inconclusive and are not listed. Calls follow the shape of the dose curve; as a rule, active = well fitted inhibition curve with a large enough effect; inconclusive = small, poorly fitted or top-dose-only effect, or effect the other way; inactive = flat fitted curve, though single readings scatter. The sample as a whole holds a higher share of actives than the screen did. Some compounds were tested as several samples or in several runs, with calls that do not always agree.
Target: Fumarate hydratase, mitochondrial (Homo sapiens) (UniProt P07954)
Sequence (P07954 whole entry, looked up): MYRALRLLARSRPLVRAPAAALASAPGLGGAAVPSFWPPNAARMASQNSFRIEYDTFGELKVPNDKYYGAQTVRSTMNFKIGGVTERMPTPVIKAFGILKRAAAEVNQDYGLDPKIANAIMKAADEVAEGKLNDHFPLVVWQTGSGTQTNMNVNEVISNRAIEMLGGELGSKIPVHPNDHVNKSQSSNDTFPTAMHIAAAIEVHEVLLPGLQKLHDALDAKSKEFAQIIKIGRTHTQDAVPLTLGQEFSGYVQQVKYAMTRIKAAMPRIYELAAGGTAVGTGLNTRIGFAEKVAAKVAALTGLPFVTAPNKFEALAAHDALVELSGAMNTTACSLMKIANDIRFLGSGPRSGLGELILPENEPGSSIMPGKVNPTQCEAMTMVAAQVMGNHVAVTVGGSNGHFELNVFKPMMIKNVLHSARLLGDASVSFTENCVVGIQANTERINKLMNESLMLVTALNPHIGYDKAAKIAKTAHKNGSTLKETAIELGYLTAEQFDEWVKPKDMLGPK
Assay: Identification of activators of human fumarate hydratase by quantitative high-throughput screening; also: the screen sought activators but most active calls are inhibition curves; nearly all actives have a fitted effect of over 45% in size
Settings: FH coupled MDH/diaphorase resazurin fluorescence, 15 min; series mostly up to 79.9 µM
From the text: Fumarate hydratase (FH) is a metabolic enzyme that is part of the Krebs-cycle, and reversibly catalyzes the hydration of fumarate to malate. Mutations of the FH gene have been associated with fumarate hydratase deficiency (FHD), hereditary leiomyomatosis, renal cell cancer (HLRCC), and other diseases. Currently there are no high-quality small molecule probes for studying human fumarate hydratase. To address this, we developed a quantitative high throughput screening (qHTS) FH assay and screened a total of 57,037 compounds in dose-response. While no inhibitors of FH were confirmed, a series of phenyl-pyrrolo-pyrimidine-diones (12 compounds) were identified as activators of human fumarate hydratase. […] The binding of two compounds from the series to human fumarate hydratase was confirmed by microscale thermophoresis. The low hit rate in this screening campaign confirmed that FH is a "tough target" to modulate, and the small molecule activators of human fumarate hydratase reported here may serve as a starting point for further optimization and development into cellular probes of human FH and potential drug candidates.
For primary high-throughput screen, 3 ul of FH solution (containing 13.33nM human fumarate hydratase, 13.33IU/ml malic dehydrogenase, 0.2mM NAD, 0.067mg/ml diaphorase and 0.067mM resazurin in the assay buffer (50 mM Tris pH 8.0, 5 mM MgCl2, 0.01% Brij 3) was dispensed into each well in a black solid bottom 1536-well assay plate (Greiner Bio-One) using a BioRAPTR FRD dispenser (Beckman Coulter, Brea, CA). A 1536-well pintool dispenser outfitted with 20 nl pins (Wako Automation, San Diego, CA) was used to transfer 20 nL of DMSO-solubilized compound (Cherrypick plates) to each 1536-well assay plate. Each compound was screened at five concentrations: 15 nM, 151 nM, 1.5 uM, 15.4 uM, 76.9 uM. Following compound transfer, plates were incubated in room temperature for 10 minutes. 1 uL of substrate solution containing fumaric acid (160 uM) was dispensed via BioRAPTR FRD to initiate the reaction. Plates were immediately transferred to a ViewLux microplate imager (PerkinElmer, Waltham, MA), and any resulting resorufin fluorescence was measured (exitation/emission, 525/598 nm) at 0 and 15 minutes. The exposure time is 1 second. Fluorescence from each well was normalized using enzyme-free and DMSO-treated control wells on each plate, and changes in fluorescence (delta RFU) were calculated using the difference in fluorescent signal for each well at 15 minutes versus 0 minutes.
Potency is read from the fitted curve at half-maximal effect.

SMILES | activity change, negative = inhibition | Potency
C/C=C/C1=CC2=CC(=O)C(C)(O)C(OC(=O)c3c(C)cc(O)cc3O)C2CO1 (centres undefined) | inactive | –
COc1ccccc1-n1c(SCC(=O)Nc2nc3ccc(C)cc3s2)nc2c(c1=O)SCC2 | inactive | –
COc1cccc(C(=O)NCc2ccc3c(c2)CCN3C(=O)c2ccncc2)c1 | inactive | –
O=C(CSCc1cnn(-c2ccccc2)c1-n1cccc1)NCc1ccccc1Br | inactive | –
COc1ccc(Cn2ccnc2SCC(=O)Nc2ccc3c(c2)OCO3)cc1 | inactive | –
C=C1CCC[C@]2(C)CC/C(=C(/CO)C(=O)OC)C[C@@H]12 | inactive | –
Cc1cccc(N2CCN(c3c(CN4CCCC4)c(=O)oc4ccccc34)CC2)c1C | inactive | –
COc1cccc(CNC(=O)c2ccc3c(Cl)c4c(nc3c2)CCCC4)c1 | inactive | –
CCCCC1CCN(CCCN2C(=O)CCc3ccccc32)CC1 | inactive | –
O=C(CSc1nccn1C1CCCC1)Nc1cc(C(F)(F)F)ccc1Cl | inactive | –
Cc1cccc(N2CCN(C(=O)Cn3ncc4c5ccccc5n(C)c4c3=O)CC2C)c1 (centres undefined) | inactive | –
CCOc1ccc(NC(=O)CC2C(=O)N(c3cccc(OC)c3)C(=O)N2C2CCCCC2)cc1 (centres undefined) | inactive | –
Cc1nn(C(=O)c2c(F)cccc2F)c(C)c1S(=O)(=O)N1CCOCC1 | inactive | –
C=C1CCC2C(C)(C(=O)OC)CCCC2(C)C1CCC1=CCOC1=O (centres undefined) | inactive | –
COC(=O)N1CCC(n2ncc3c(N4CCOCC4)nc(-c4ccc(NC(=O)Nc5ccc(CO)cc5)cc4)nc32)CC1 | inactive | –
CC1CC2C3CCC4=CC(=O)C=C[C@]4(C)[C@@]3(F)[C@@H](O)C[C@]2(C)[C@@]1(O)C(=O)CO (some centres undefined) | inactive | –
CCOC(=O)c1[nH]c(C)c(CCC(=O)NCc2ccccc2C)c1C | inactive | –
CNCC(O)c1ccc(O)c(O)c1 (centres undefined) | – | inactive and 6.92 µM (active)
CN(C(=O)CSc1nc2ccc(NC(=O)COc3ccccc3)cc2s1)c1ccccc1 | inactive | –
CCc1cc2c(cc(C(=O)OC)n2Cc2nc(-c3ccc(C)cc3)oc2C)s1 | inactive | –
CN(C)c1cccc(Oc2cnc(Nc3cccc(O)c3)nc2)c1 | inactive | –
CC1=C(C)C(=O)OC(C(C)C2CCC3C4CC=C5CC(OC6OC(COC7OC(CO)C(O)C(O)C7O)C(O)C(O)C6O)CC(O)C5(C)C4CCC23C)C1 (centres undefined) | inactive | –
C[C@H]1COCCN1c1cc(C2(S(=O)(=O)C3CC3)CC2)nc(-c2ccc(NC(=S)NCCO)cc2)n1 | inactive | –
O=C(N[C@H]1CCC[C@H](CO)C1)C1CCN(c2nc3cc(Cl)c(-c4ccc(Cl)cc4)cc3o2)CC1 | inactive | –
CNc1nc(-c2ccc3c(N)n[nH]c3c2)cc(N2CC(C(=O)NC3CCCCC3)CCC2C)n1 (centres undefined) | inactive | –

SMILES | activity change, negative = inhibition | Potency
CCOC(=O)c1[nH]c(C)c(CCC(=O)N2CCN(c3ccccc3)CC2)c1C | inactive | –
COC(=O)C1=CO[C@@H](O[C@@H]2O[C@H](CO)[C@@H](O)[C@H](O)[C@H]2O)[C@@H]2[C@@H](C(=O)O)CC[C@H]12 | inactive | –
Clc1ccc2ncc(-c3cccc(NC4CCNCC4)n3)n2c1 | inactive | –
CNC(=O)c1ccccc1Nc1nc(Nc2ccc3c(c2OC)CCC[C@@H](N2CCN(CCO)CC2)C3)ncc1Cl | inactive | –
CCOc1ccc(-n2nc3ccc(NC(=O)c4ccc(OC)c(Cl)c4)cc3n2)cc1 | inactive | –
CCC/C=C/C(=O)O[C@H]1CC(C)(C)CC2[C@]13[C@H](O)O[C@@]21CCC2[C@@]4(C)CC[C@H](O[C@@H]5O[C@H](C(=O)O)[C@@H](O)[C@H](O[C@@H]6O[C@H](CO)[C@H](O)[C@H](O)[C@H]6O[C@@H]6O[C@@H](C)[C@H](O)[C@@H](O)[C@H]6O[C@@H]6OC[C@](O)(CO)[C@H]6O)[C@H]5O[C@@H]5O[C@H](CO)[C@H](O)[C@H](O)[C@H]5O)C(C)(C)C4CC[C@@]2(C)[C@]1(C)C[C@H]3OC(C)=O (some centres undefined) | 27.8% [at 13.5 µM] (inactive) | –
Cn1c(=O)[nH]c(=O)c2c1nc(NCCc1ccccc1)n2Cc1ccc(F)cc1 | inactive | –
Clc1ccc(CSc2nncn3c2cc2occc23)cc1 | inactive | –
COC(=O)C1=CO[C@@H](O[C@@H]2O[C@H](CO)[C@@H](O)[C@H](O)[C@H]2O)[C@H]2[C@@H]1C=C[C@]21C=C([C@H](C)OC(=O)/C=C/c2ccc(O[C@@H]3O[C@H](CO)[C@@H](O)[C@H](O)[C@H]3O)cc2)C(=O)O1 | inactive | –
COC(=O)c1cc(Cl)c(NC(C)=O)cc1OC | inactive | –
Cn1c(SCC(=O)N2CCC[C@H]2C(=O)Nc2ccccc2-c2ccccc2)nc2ccccc21 | inactive | –
COc1ccc(Cl)cc1NC(=O)CSc1nc(=O)[nH]c2c1CCCC2 | inactive | –
CCOc1ccc(CCNC(=O)CN(c2ccc(C)cc2)S(=O)(=O)N(C)C)cc1OCC | inactive | –
CCOC(=O)c1cc(OC(=O)c2ccccc2Cl)n(-c2ccccc2)n1 | inactive | –
C[C@H]1CC[C@@]2(OC1)O[C@H]1CC3C4CC[C@H]5C[C@@H](O)CC[C@]5(C)C4CC(=O)[C@]3(C)[C@H]1[C@@H]2C (some centres undefined) | -3.6% [at 53.3 µM] (inactive) | –
CC(=O)/C=C/C1C(C)CC(O[C@@H]2O[C@H](CO)[C@@H](O)[C@H](O)[C@H]2O)CC1(C)C (some centres undefined) | inactive | –
CC(C)C(=O)Nc1nc2c(s1)CC(C(C)(C)C)CC2 (centres undefined) | inactive | –
C=C1[C@@H](C)[C@H]2[C@H](Cc3c[nH]c4ccccc34)NC(=O)[C@]23C(=O)/C=C/C(=O)[C@H](O)/C(C)=C\[C@@H](C)C/C=C/[C@H]3[C@@H]1O | inactive | –
CCOc1ccccc1CNC(=O)c1ccc(-n2c(C)cc3c2CCC(C)C3)cc1 (centres undefined) | inactive | –
CC(C)(OC1OC(CO)C(O)C(O)C1O)C1CCC(O)(CO)C2CC(O)C(C)(O)C2C1 (centres undefined) | inactive | –
COc1ccc(NC(=O)c2ccc(-c3ccc(C(=N)N)cc3C)cc2)cc1N1CCN(C)CC1 | inactive | –
COC(=O)C12C(=O)C(C)=C(O)C1(C)C(C)=CC1C3(CO)CCC(O)C(C)(C)C3CCC12C (centres undefined) | inactive | –
COc1cccc(N=C2SC(C(=O)Nc3cccc(Cl)c3)CC(=O)N2C)c1 (centres undefined) | inactive | –
CC(=O)Nc1c(C)nn(-c2ccccc2)c1N1CCC(C(=O)Nc2cc(Cl)ccc2C)CC1 | inactive | –
